Assay outcomes: PubChem BioAssay, National Center for Advancing Translational Sciences (NCATS)
KCNH2 WT inh – inhibitors of human wildtype KCNH2 potassium channel. Q12809. U2OS, BacMam KCNH2, thallium flux FluxOr; stronger effect = lower value. activity change, % at 1.84 µM. hit rate 0.37% among 340,000. AID 720551;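 active = maximum activity change below -70%; inconclusive = maximum activity change between -70% and -50%; inactive = maximum activity change above -50%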
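U2OS cells were transduced with wild-type KCNH2 virus (2.03 x 10^8 / mL) for 4 h at room temperature, then cultured overnight at 37 C. Thallium flux was read with FluxOr dye. Rate constants were normalized to DMSO controls.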
GLP1R cytotox – cytotoxic in the GLP-1 receptor inverse agonist counter-screen. AID 624418. Potency, µM (titrated, usually from 38.3 µM), hits mostly inhibitors. hit rate 0.13% among 410,000. HEK293 cAMP-luciferase reporter cells, luminescence, 24 h;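 also: loss of luciferase light is scored as toxicity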
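Here, cytotoxicity is scored as loss of luminescence. The MLSMR collection was tested on cells seeded in medium containing 10% Nu serum, with a 24 hr compound exposure preceded by 12 hours of culture.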
KCNH2 3.1 inh – blocks the human KCNH2 3.1 channel isoform | U2OS KCNH2 3.1, thallium flux FluxOr; stronger effect = lower value | activity change, % (tested at about 1.8 µM) | hit rate 0.95% among 340,000;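 active = maximum activity change below -70%; inconclusive = maximum activity change from -70% to -50%; inactive = maximum activity change above -50%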;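 also: thallium influx rate constant from kinetic fluorescence after stimulation buffer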
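Virally transduced U2OS (3.1 isoform, 4 h infection in dark at RT) → overnight 37 C → FluxOr + Red40 in HBSS/HEPES, 45 min → stimulation buffer, 2 min kinetic read → rate constant vs DMSO controls.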
GLP1R ag – agonists of human GLP-1 receptor; P43220; HEK293 GLP-1R CRE-luciferase, luminescence, 4-6 h; cells express a hypersensitive GLP-1R form; Potency, µM (titrated, usually from 45.6 µM), usual class: activators; hit rate 0.007% among 380,000
GLS inhibitor – blocks human kidney-isoform glutaminase activity | GLS enzymatic activity, qHTS titration | Potency, µM (series often up to 45.5 µM), actives largely listed as inhibitors | hit rate 0.21% among 410,000 | AID 624170
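Human kidney-isoform GLS in 45 mM KH2PO4 pH 8.2, 0.02% Tween-20, with compound, started with 1mM L-Glutamine (added stock). Glutamate oxidase/HRP/Amplex red coupled fluorescence read at start and after 30 min at RT.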
GLP1R inv ag – acts as inverse agonist at human GLP-1 receptor | P43220 | HEK293 GLP-1R CRE-luciferase, luminescence, 24 h; GLP-1R form is constitutively active | Potency, µM (doses to about 38.3 µM), most hits filed as inhibitors | hit rate 1.6% among 410,000 | AID 624417; also: nearly all actives have a fitted effect of over 55% in size
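Stable HEK293 clone (constitutively active GLP-1R + cAMP-response luciferase); 200 cells/uL plated, 12 h pre-culture, compound 24 hr, 37 deg C/5% CO2; detection reagent 12 min RT; luminescence.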
Each line names hits and unclear results; the compound was inactive in the other large screens. Compounds with a hit are over-represented: about 2.8% of the library has one in this group of screens. Unless noted, calls follow the shape of the dose curve; as a rule, active = well fitted curve in the direction sought with a large enough effect; inconclusive = small, poorly fitted or top-dose-only effect, or another doubt; inactive = no such curve, though single readings can be large; an effect the other way counts as inactive or inconclusive.

Cc1cccnc1NC(=O)CN1C(=O)NC(C)(c2ccc3ccccc3c2)C1=O (configuration not stated)	none
CC(=O)NCC1CCCN(C(=O)c2oc3c(F)cccc3c2C)C1 (configuration not stated)	KCNH2 3.1 inh -126
CN1CCN(C2Cc3ccccc3Sc3ccc(Cl)cc32)CC1 (configuration not stated)	KCNH2 3.1 inh inconclusive, GLP1R inv ag inconclusive
CCOc1cccc(N2CCN(CCNC(=O)Nc3ccc(C)cc3)CC2)c1C	KCNH2 3.1 inh -93, GLP1R inv ag inconclusive
O=C1OCCN1C(=O)[C@H]1[C@H](c2ccc([N+](=O)[O-])cc2)C(c2ccccc2)=NN1c1ccc(Br)cc1	GLP1R inv ag 3.55µM
O=C1OCCN1C(=O)[C@H]1[C@H](c2ccc([N+](=O)[O-])cc2)C(c2cccc(Cl)c2)=NN1c1ccc(Br)cc1	GLP1R inv ag inconclusive (no result: KCNH2 3.1 inh)
CCOc1ccccc1NC(=O)CSc1nc2ccccc2nc1N1CCCC1	GLP1R inv ag inconclusive
COC(=O)Cn1cnc(C(=O)Nc2ccc(C)c(C)c2)n1	KCNH2 3.1 inh -72.9
COc1ccc(NC(=O)Cn2c(SCc3ccc(C)cc3)nc3cccnc32)cc1OC	GLP1R inv ag inconclusive (no result: KCNH2 WT inh, KCNH2 3.1 inh, GLP1R ag)
COc1ccc(CN(C)CC2CCCN(CCc3ccc(F)cc3)C2)cc1OC (configuration not stated)	GLP1R inv ag 11µM
CC(Oc1ccc(F)cc1)C(=O)Nc1nc(-c2ccccn2)cs1 (configuration not stated)	GLP1R cytotox inconclusive, GLP1R inv ag 10µM
COc1cccc(-c2nn(C)c3sc(C(=O)NCCCN(C)Cc4ccccc4)cc23)c1	GLP1R cytotox inconclusive, GLP1R inv ag 5.62µM
CCOC(=O)CNC(=O)CSc1cn(CC(=O)N2CCCCCC2)c2ccccc12	none (no result: KCNH2 WT inh, KCNH2 3.1 inh, GLP1R ag)
Cc1ccccc1Cn1nnc2c(=O)[nH]c(C3CCN(C(=O)c4ccccc4)CC3)nc21	none (no result: KCNH2 WT inh, KCNH2 3.1 inh, GLP1R ag)
O=C(O)C1Nc2c(C(=O)N3CCOCC3)cccc2C2C=CCC12 (configuration not stated)	GLS inhibitor 2.5µM
CCC(Cn1nnc2ccccc2c1=O)NC(=O)Nc1cc(OC)cc(OC)c1 (configuration not stated)	none (no result: KCNH2 WT inh, KCNH2 3.1 inh, GLP1R ag)
Cc1cc(Br)cn2c(Cc3ccccc3)c(-c3ccc(C#N)cc3)nc12	none (no result: KCNH2 WT inh, KCNH2 3.1 inh)
Cc1ccc(OCC(O)CNC2CCCC2)c(C)c1 (configuration not stated)	GLP1R inv ag inconclusive
CCCCn1c(CNC(=O)C23CC4CC(CC(C4)C2)C3)nnc1SC(C)CC (configuration not stated)	GLP1R inv ag 3.55µM
COc1ccc(CCNc2nc(-c3ccccc3OC)cc(C(F)(F)F)n2)cc1OC	GLP1R inv ag 3.5µM (no result: KCNH2 WT inh, KCNH2 3.1 inh)
OC(COc1ccc(CNCCc2ccc(C(F)(F)F)cc2)cc1)CN1CCCCC1 (configuration not stated)	GLP1R cytotox inconclusive, GLP1R inv ag 2.2µM
COc1ccc(S(=O)(=O)N2CCC(n3cnc4cc(C(F)(F)F)ccc43)CC2)cc1	KCNH2 WT inh -87.3, KCNH2 3.1 inh -85.8
COc1cccc(/C=C2\SC(=S)N(CCCC(=O)N3CCCC3)C2=O)c1	GLP1R cytotox inconclusive, GLP1R inv ag 5µM
CCCOc1ccc(CSC(=N)N)cc1C(=O)OC	GLP1R inv ag inconclusive
Oc1ccc(C[C@H]2CNCCN2CCc2cccc3ccccc23)cc1	GLS inhibitor inconclusive, GLP1R inv ag inconclusive
Cc1ccc(Nc2nc(N3CCOCC3)c3ccccc3n2)cc1	GLP1R inv ag inconclusive
Cc1nnc2c3ccccc3nc(Nc3ccccc3C(=O)O)n12	GLS inhibitor inconclusive (no result: KCNH2 WT inh, KCNH2 3.1 inh, GLP1R ag)
c1ccc(COc2ncnc3c2ncn3CCCNC2CCN(Cc3ccccc3)CC2)cc1	GLP1R cytotox inconclusive, GLP1R inv ag 7.1µM
Oc1ccc(/C=C/c2ccc3cccc(O)c3n2)cc1Br	GLP1R inv ag 10µM
COc1ccccc1CNC(=O)c1ccc(-c2nc(CN3CCc4ccccc43)c(C)o2)cc1	GLP1R inv ag inconclusive (no result: KCNH2 WT inh, KCNH2 3.1 inh)
